Experimental data published in PubChem BioAssay AID686979 (National Center for Advancing Translational Sciences (NCATS), 2013).
Several values for one entry are separate records, joined by “and”; a condition that tells them apart may be missing. Equal entries are not always repeated. Hit rate of the full screen: of about 420,000 compounds, about 50,000 (12%) were called active. Not shown: some 26% with an inconclusive outcome. The list comes from a sample in which actives are over-represented; it also holds similar structures and randomly drawn compounds. Unmarked numbers belong to inactive results. The call rests on the fitted dose curve; in most records, active means well fitted inhibition curve with a large enough effect; inconclusive means small, poorly fitted or top-dose-only effect; inactive means flat fitted curve, though single readings scatter.

Test: qHTS for Inhibitors of human tyrosyl-DNA phosphodiesterase 1 (TDP1): qHTS in cells in presence of CPT; further: nearly all actives have a fitted effect of over 55% in size
Conditions: chicken DT40 Tdp1-/-;hTDP1 cells + 20 nM CPT, ATP luminescence, 48 h; series mostly up to 46.2 µM; activity change, negative = growth inhibition: at the top concentration
How it was run: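 Chicken DT40 Tdp1-/- cells stably complemented with human TDP1 were seeded at 400 cells/well in medium containing 20 nM camptothecin, exposed to pin-transferred compounds, and grown at 37 °C for at least 48 hr. Viability was read as ATP luminescence.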
On the % scale 0 is the no-effect control and ±100 the full control effect; potency means the concentration at half of the fitted maximal effect.

Row | Structure (SMILES) | activity change, negative = growth inhibition [%] | Potency
1 | CCOC(=O)c1cccc(NC(=O)CCc2c(C)nc3ncnn3c2C)c1 | 3.12 | 
2 | COc1ccc(NC(=O)N(C)C[C@H]2Oc3ccc(NC(=O)C4CC4)cc3C(=O)N([C@H](C)CO)C[C@@H]2C)cc1 | 4.69 | 
3 | CNC(=O)NC(=O)C(OC(=O)c1cccc(S(=O)(=O)N2CCCCC2)c1)c1ccccc1 (stereo not drawn) | -8.68 | 
4 | c1n[nH]c(NCc2ccc3c(c2)OCO3)n1 | -0.691 | 
5 | O=C(CC1Oc2ccc(Cl)cc2NC1=O)NCc1ccccc1 (stereo not drawn) | -14.1 | 
6 | OCC[C@H]1C[C@H](O)[C@@H](O)[C@]2(CCc3ccccc3O2)O1 | -14.2 | 
7 | CCOc1ccc(-c2noc(CCC(=O)NC3CCCC3)n2)cc1OC | 3.5 | 
8 | Cc1ccc(NC(=O)CCN2C(=O)c3ccccc3C2=O)cc1C | -4.36 | 
9 | CN(C)C(CNC(=O)c1cccc(S(=O)(=O)Nc2ccc(Br)cc2)c1)c1ccco1 (stereo not drawn) | 4.66 | 
10 | COc1cc(C(C(=O)NC2CCCC2)N(Cc2ccccc2)C(=O)c2snc(C(N)=O)c2N)ccc1O (stereo not drawn) | -13.6 | 
11 | O=C(CSc1ccccc1)Nc1cccc(S(=O)(=O)N2CCOCC2)c1 | -26.4 | 
12 | CC(=O)c1c(C)n(-c2ccc(C)cc2)c2ccc(O)cc12 | -5.03 | 
13 | COc1ccccc1-n1c(SCC(=O)Nc2cccc(C(=O)O)c2)nnc1-c1ccccc1O | -3.19 | 
14 | COc1ccc(CC(=O)N2CC(=O)Nc3ccc(Br)cc3C2c2ccc(F)cc2)cc1OC (stereo not drawn) |  | 16.4 µM (active)
15 | Cc1csc(=NC(=O)c2ccccc2)n1CCO | -1.5 | 
16 | Cc1ccccc1S(=O)(=O)N1[C@@H](c2cccc(Cl)c2)C(C(=O)OC(C)(C)C)=CC[C@H]1c1ccc(Cl)cc1 |  | 20.6 µM (active)
17 | Cc1c(Br)ccc(NC(=O)COc2ccccc2C(N)=O)c1C | -28.1 | 
18 | Cc1cc(C(=O)COC(=O)CNC(=O)c2ccc(F)cc2)c(C)n1Cc1ccco1 | -1.26 | 
19 | CC(=O)Nc1ccc(S(=O)(=O)N2CCn3cccc3C2C)cc1 (stereo not drawn) | -5.77 | 
20 | O=C(Cn1cc(C(F)(F)F)ccc1=O)N/N=C/c1ccc(Cl)cc1Cl | -30 | 
21 | CCCCn1c(N)c(N(CCC(C)C)C(=O)c2ccc(COc3ccccc3)o2)c(=O)[nH]c1=O | -4 | 
22 | O=C(Cc1ccc(-n2c(=O)c3sccc3n(Cc3ccc(F)cc3)c2=O)cc1)NCc1ccco1 |  | 16.4 µM (active)
23 | Cc1ccc2nc(CN3CCN(S(=O)(=O)c4ccc(C)c(C)c4)CC3)oc2c1 | -22.4 | 
24 | C[C@H](NC(=O)c1ccccc1)C(=O)OCC(=O)c1c[nH]c2ccccc12 | -21.6 | 
25 | Cc1ccc(CNC(=O)COc2ccc3c(c2)CCC3)cc1 | -13.1 | 

Row | Structure (SMILES) | activity change, negative = growth inhibition [%] | Potency
26 | CCOC(=O)[C@]12CCCC=C1N(CCC1=CCCCC1)C(=O)[C@H](CC(=O)N1CCOCC1)C2 | -80.8 | 
27 | O=C(Nc1cccc(S(=O)(=O)N2CCCCC2)c1)c1ccc2c(c1)OCO2 |  | 25.9 µM (active)
28 | O=C(NCCCN1CCOCC1)c1cnn2c(-c3ccccc3)cc(-c3ccccc3)nc12 |  | 18.4 µM (active)
29 | Cc1ccnc(N2CCCC(C(=O)Nc3cc(F)ccc3C)C2)n1 (stereo not drawn) | -19.3 | 
30 | Cc1cc(C)c(NC(=S)N2CCCC2C(=O)O)c(C)c1 (stereo not drawn) | -28.7 | 
31 | COc1cc(NC(=O)CN(C)S(=O)(=O)c2ccc3nc(C)sc3c2)cc(OC)c1 | 4.15 | 
32 | CCOCC(=O)Nc1sc2c(c1C(=O)OCC)CCCC2 | -28.4 | 
33 | N=C1C(c2nc3ccccc3[nH]2)=C(O)CN1NC(=O)c1c[nH]c2ccccc12 | 4.83 | 
34 | O=C(NCCS(=O)(=O)c1ccc(Br)cc1)c1ccccc1Cl | 1.81 | 
35 | CC(C)CN(C(=O)Cn1c(=O)cnc2ccccc21)C1CCS(=O)(=O)C1 (stereo not drawn) | 0.278 | 
36 | Oc1ccc(/C=N/Nc2nc(-c3ccccc3F)nc3ccccc23)c(O)c1 |  | 5.8 µM (active)
37 | O=[N+]([O-])c1cc(S(=O)(=O)CCCN2CCOCC2)ccc1F |  | 20.6 µM (active)
38 | COc1ccc(-c2cc3ccc(OCc4nn[nH]n4)cc3oc2=O)cc1 | 8.26 | 
39 | O=S(=O)(Cc1nnnn1-c1ccc(Br)cc1)c1ccc(F)cc1 | -16.3 | 
40 | Cc1ccc(NC(=O)C(C)OC(=O)Cc2c[nH]c3ccccc23)cc1S(=O)(=O)N1CCOCC1 (stereo not drawn) | -26.8 | 
41 | COc1ccc(-c2n[nH]c(C)c2-c2ccc(OC)c(OC)c2)c(O)c1 |  | 20.6 µM (active)
42 | COc1ccc(N(CC(=O)Nc2ccc(F)c(F)c2)S(=O)(=O)c2c(C)[nH]c(=O)[nH]c2=O)cc1 | 2.44 | 
43 | Cc1ccc(CNC(=O)c2c(-c3ccccc3)noc2C)cc1 | 8.05 | 
44 | CN=C(NC#N)NCCSCc1nc[nH]c1C |  | inactive
45 | CN1C(=O)c2cccc3c(N)ccc(c23)C1=O | -22.8 | 
46 | CCOc1ccc(N2CC(C(=O)NCc3ccccn3)CC2=O)cc1 (stereo not drawn) | -18.4 | 
47 | O=C1C(=O)N(CCN2CCOCC2)C(c2cccc(Cl)c2)/C1=C(/O)c1ccc2c(c1)OCO2 (stereo not drawn) | 13.7 | 
48 | O=C(NC1CCCC1)C(c1ccco1)N(C(=O)c1csnn1)c1ccccc1 (stereo not drawn) | -3.07 | 
49 | CCCCc1cc2c(s1)CCCC/C2=N/O | -6.51 | 
50 | COc1ccc2c(c1)CCc1c(C(=O)Nc3c(C)n(C)n(-c4ccccc4)c3=O)noc1-2 | -5.03 | 

Row | Structure (SMILES) | activity change, negative = growth inhibition [%] | Potency
51 | OCCNc1ncnc2oc(-c3ccco3)c(-c3ccco3)c12 |  | 12.6 µM (active)
52 | Oc1c(Cl)cc(Cl)c(Cl)c1Cc1c(O)c(Cl)cc(Cl)c1Cl |  | 4.73 µM (active) and 23.1 µM (active) and 3.26 µM (active)
53 | COc1cccc(NC(=O)c2ccc(Cn3cc([N+](=O)[O-])cn3)o2)c1 | -21.4 | 
54 | NC(=O)c1ccc(-c2csnn2)cc1 | -2.39 | 
55 | Cc1ccc(CSc2nc(-c3ccccc3)c(C#N)c(=O)[nH]2)cc1 | 4.01 | 
56 | O=C(Oc1ccc(-c2nc(-c3ccccn3)no2)cc1)c1ccccc1 |  | 8.2 µM (active)
57 | O=C1CC(c2cccc(Cl)c2)CC(O)=C1C=Nc1ccccc1 (stereo not drawn) | -29.9 | 
58 | Cc1sc2ncnc(N3CCC(C(=O)Nc4nc5ccc(Cl)cc5s4)CC3)c2c1C |  | 8.2 µM (active)
59 | C=C1c2cccc(OC)c2O[C@H](C(=O)OCC)[C@@H]1CCCCCC | -20.2 | 
60 | COCCn1c(=O)[nH]c(=O)c2cc(C(=O)c3cc(OC)ccc3O)cnc21 | -23.3 | 
61 | Cc1csc(NC(=O)CSc2nc(=O)cc(N)n2-c2ccc(F)cc2)n1 | 1.68 | 
62 | Fc1ccccc1N=C1Nc2cccc3cccc1c23 | -0.919 | 
63 | O=C(O)CC12CC3CC(C1)CC(n1ncc(NCc4ccc(F)cc4)c(Cl)c1=O)(C3)C2 | 2.86 | 
64 | COc1ccc2[nH]cc(CCNc3ncnc4ccc(-c5ccc(C(=O)N(C)C)cc5)cc34)c2c1 |  | 20.6 µM (active)
65 | Cc1ccc(C(=O)Nc2c(C#N)c(C)c(C)n2Cc2ccccc2)cc1 |  | 25.9 µM (active)
66 | COc1cc(C=NNC(=O)c2cccnc2)ccc1OC(=O)c1ccccc1F | 7.47 | 
67 | O=c1c(F)cn(C2CCCO2)c(=O)n1Cc1ccccc1Cl (stereo not drawn) | -0.787 | 
68 | CCC(Oc1ccccc1)C(=O)OCC(=O)Nc1c(C)nn(-c2ccccc2)c1C (stereo not drawn) | 5.19 | 
69 | CC/C(O)=C1\C(=O)CC(C)(C)CC1=NCCc1nc2ccccc2[nH]1 |  | 23.1 µM (active)
70 | CCSc1ncc(Cl)c(C(=O)Nc2c(C(=O)c3ccccc3)oc3ccccc23)n1 | 0.0067 | 
71 | Cc1cccnc1NC(=O)c1cccc(S(=O)(=O)N2CCN(c3ccc(F)cc3)CC2)c1 |  | 18.4 µM (active)
72 | O=C(Nc1ccccc1)/C(=C/c1ccc([N+](=O)[O-])cc1)NC(=O)c1ccccc1 | -17.8 | 
73 | CN(C(=O)COC(=O)CNC(=O)C12CC3CC(CC(C3)C1)C2)c1ccccc1 | -8.7 | 
74 | S=C(NCc1cccnc1)Nc1ccc(Cl)cc1Cl | -0.527 | 
75 | CC(C)(C)NC(=O)Cn1cnc2cc([N+](=O)[O-])ccc2c1=O | 5.47 | 

Row | Structure (SMILES) | activity change, negative = growth inhibition [%] | Potency
76 | Cc1ccc2c(C)c(C(=O)N3CCC(N4CCC(C(=O)NC5CC5)CC4)CC3)oc2c1 | -0.225 | 
77 | CC(C)C[C@H](NC(=O)C1CCC(CNC(=O)[C@@H]2CCCN2C(=O)OC(C)(C)C)CC1)C(=O)O (stereo partly drawn) | 29.8 | 
78 | CN(C(=O)CSc1nc2ccccc2n1Cc1ccccc1C#N)c1ccccc1 |  | 14.6 µM (active)
79 | O=C1CN(C(=O)c2cc(F)cc(F)c2)c2ccccc2N1 | -8.35 | 
80 | Cc1cc(C(C)(C)C)cc(C)c1N | -4.73 | 
81 | COc1cc2[nH]c(O)c(C=O)c2cc1OC | -10.3 | 
82 | CCCN(Cc1cc2cccc(C)c2[nH]c1=O)S(C)(=O)=O | -2.17 | 
83 | Cc1cc(C(=O)N/N=C/c2ccc(N3CCOCC3)cc2)c(C)o1 | -6.34 | 
84 | COCCn1c(SCc2nc3cc(OC)c(OC)cc3c(=O)[nH]2)nnc1-c1ccncc1 | -23.8 | 
85 | CC(C)C(=O)Nc1c2c(nn1-c1ccccc1)CSC2 | -4.66 | 
86 | Cc1cc2c(cc3c(SCc4nc(-c5ccccc5)oc4C)nnc(C)n32)o1 |  | 16.4 µM (active)
87 | Cc1c(Cl)cccc1NC(=S)N(Cc1ccccc1)Cc1cccnc1 | -22.2 | 
88 | O=[N+]([O-])c1ccc(N2CCN(CC(O)COc3ccccc3)CC2)cc1 (stereo not drawn) |  | 20.6 µM (active)
89 | FC(F)(F)c1ccnc(Oc2ccc(C3=NCCS3)cc2)c1 | -0.223 | 
90 | CC1CCN(C(=O)COC(=O)CCC(=O)c2cccs2)CC1 | -0.232 | 
91 | COc1ccc(S(=O)(=O)N2CCN(C(=S)NCC3CCCO3)CC2)cc1OC (stereo not drawn) | 6.64 | 
92 | CC1(C2CC2)NC(=O)N(CC(=O)N2CCN(c3ccccc3F)CC2)C1=O (stereo not drawn) | -21.8 | 
93 | COc1ccc(N(C)S(=O)(=O)c2cccc3nsnc23)cc1 | 11.3 | 
94 | O=C(COc1ccccc1F)Nc1ccc(C(=O)OCc2cc(=O)n3nc(C4CC4)sc3n2)cc1 | -6.06 | 
95 | Cc1cc(CNC(=O)C2CCC(=O)N(CCc3ccc(Cl)cc3)C2)no1 (stereo not drawn) | -10 | 
96 | N#CCCN(C(=O)Nc1ccc(Cl)c(Cl)c1)C1CCCCC1 | -21.7 | 
97 | O=C(Nc1ccc(S(=O)(=O)N2CCOCC2)cc1)C1CCN(S(=O)(=O)c2ccc(Cl)cc2)CC1 |  | 16.4 µM (active)
98 | O=C(c1cccs1)N1C[C@H](n2cc(C3CC3)nn2)[C@@H](O)C[C@@H]1c1ccccc1 | -0.33 | 
